Test results from PubChem BioAssay (NCI).
This is part of a sample that, as a whole, favours compounds with a hit. Of some 83,000 tested, about 20% had one in any assay.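 Assay: single dose, 48 h. Readout: percent growth (0 = no net growth; negative = cell death). Active: <10.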 Calls of active or inactive are those of the source.

Key:
Experiment in all cases: NCI-60 one-dose screen, 48 h (100 = growth as untreated, 0 = no growth, -100 = all killed)
Details in all cases: 10 µM unless noted
EKVX NSCLC = test system: EKVX NSCLC
SN12C renal = test system: SN12C renal
TK-10 renal = test system: TK-10 renal
ACHN renal = test system: ACHN renal
CAKI-1 renal = test system: CAKI-1 renal
A498 renal = test system: A498 renal
CCRF-CEM leukemia = test system: CCRF-CEM leukemia
MOLT-4 leukemia = test system: MOLT-4 leukemia
UO-31 renal = test system: UO-31 renal

Measured: growth

CNC(=O)c1cc(Oc2cccc3nc(Nc4ccc(Oc5ccccc5)cc4)ccc23)ccn1
inactive: EKVX NSCLC 62.2% | SN12C renal 81.3% | TK-10 renal 78.5% | ACHN renal 81.1% | CAKI-1 renal 67.5% | A498 renal 73.8% | CCRF-CEM leukemia 69.5% | MOLT-4 leukemia 42.7%

COc1ccc(Br)cc1NC(=O)Nc1cccc2c1ccn2Cc1ccnc(N)c1
active: UO-31 renal 9.39% | A498 renal -2.46% | MOLT-4 leukemia 8.16%
inactive: EKVX NSCLC 31.3% | TK-10 renal 22.1% | ACHN renal 24.1% | CAKI-1 renal 15% | CCRF-CEM leukemia 27.3%

COc1ccc(S(=O)(=O)N(C(C)=O)c2ccccc2/C=C/c2cc[n+]([O-])cc2)cc1
active: A498 renal 1.32%
inactive: EKVX NSCLC 31.8% | UO-31 renal 50% | TK-10 renal 49.2% | ACHN renal 42.5% | CAKI-1 renal 32.7% | CCRF-CEM leukemia 16.4% | MOLT-4 leukemia 22.5%

COc1ccc(C(=O)N2c3ccccc3Sc3ccccc32)c(F)c1
active: A498 renal 2.13%
inactive: EKVX NSCLC 44% | UO-31 renal 49.2% | TK-10 renal 44.5% | ACHN renal 48.4% | CAKI-1 renal 45.3% | CCRF-CEM leukemia 17% | MOLT-4 leukemia 27.1%

CCN(CC)CCNC(=O)c1c(C)[nH]c(/C=C2\C(=O)Nc3ccc(F)cc32)c1C
inactive: EKVX NSCLC 17.8% | TK-10 renal 27.1% | CAKI-1 renal 17.5% | A498 renal 47.4% | MOLT-4 leukemia 17%
active: UO-31 renal 7.88% | ACHN renal -12.8% | CCRF-CEM leukemia 7.54%
